PubChem BioAssay (EPA / NIEHS)
Records with an inconclusive call do not appear. More than one record can exist for a structure, and the calls need not agree. Activity calls are given as the source filed them. The calls were made as follows, unless noted: active = hit-call score of the fitted dose curve at least 0.9, where 1 is the maximum; inactive = score below 0.9.

Experiment: CCTE_Harrill_HTTr_CellCount_MCF7: CCTE's Cell Proliferation Assessment for the High-Throughput Transcriptomics (HTTr) Platform, Harrill Lab (AID 2284012; active = hit-call score of the fitted dose curve at least 0.9, where 1 is the maximum;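 also: count of Hoechst-stained nuclei per well by high-content imaging in MCF-7 cells; cells exposed to compound for six hours; intended direction is loss of nuclei count meaning fewer cells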)
Summary of the method: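 Nuclei counting (Hoechst, high content imaging) in MCF-7 after a 6 h treatment at eight concentrations. Activity fitted bidirectionally, DMSO as negative control.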
In the case of `O=c1c(-c2ccc(O)cc2)coc2cc(O)ccc12`, the outcome is reported as “inactive”.
In the case of `O=C1OC2(c3ccccc31)c1cc(Br)c(O)c(Br)c1Oc1c2cc(Br)c(O)c1Br`, the outcome is reported as “inactive”.
With `CCc1ccc(CCOc2ccc(CC3SC(=O)NC3=O)cc2)nc1` (stereo unspecified) the outcome was “inactive”.
With `OC1CCC(C2CCCCC2)CC1` (stereo unspecified) the outcome was “inactive”.
For `Cc1oc(-c2ccccc2)nc1CCOc1ccc(C[C@H](Nc2ccccc2C(=O)c2ccccc2)C(=O)O)cc1`, the outcome was “inactive”.
With `CC(C)CCCCCCOC(=O)CCCCC(=O)OCCCCCCC(C)C` the outcome was “inactive”.
For `CCCCCCCCC(=O)O`, the outcome was “inactive”.
With `CC(O)CO` (stereo unspecified) the outcome was “inactive”.
For `CCC(=C(c1ccc(O)cc1)c1ccc(OCCN(C)C)cc1)c1ccccc1`, the outcome was “inactive”.
With `Cc1cc(CCN2CCN(c3nsc4ccccc34)CC2)cc2c1NC(=O)CC2(C)C` the AC50 was 92.2 µM (active).
In the case of `COc1ccc([N+](=O)[O-])cc1N`, the outcome is reported as “inactive”.
In the case of `NC(=O)N(O)[C@@H]1C=C[C@H](Oc2cccc(Oc3ccc(F)cc3)c2)C1`, the outcome is reported as “inactive”.
With `CC#C[C@]1(O)CC[C@H]2[C@@H]3CCC4=CC(=O)CCC4=C3[C@@H](c3ccc(N(C)C)cc3)C[C@@]21C` the outcome was “inactive”.
With `OC1CCCCC1` the outcome was “inactive”.
With `CC(=O)NC1(c2cccc(F)c2)CCN(CC[C@@]2(c3ccc(Cl)c(Cl)c3)CN(c3ccccc3)C(=O)CO2)CC1` the outcome was “inactive”.
In the case of `Oc1cc2ccccc2c2ccccc12`, the outcome is reported as “inactive”.
In the case of `CCCCCCCCCCCCN1CCCC1=O`, the outcome is reported as “inactive”.
With `CN1CCN(c2ccccc2/C=C2\SCCN(c3ccc(Cl)c(Cl)c3)C2=O)CC1` the AC50 was 77.1 µM (active).

Experiment: CCTE_Shafer_MEA_acute_burst_number: CCTE's Neural Acute Assay for Single-Electrode Bursts, Shafer Lab (AID 2284013)
Summary of the method: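 Primary rat cortical neurons on 16-electrode MEA wells, treated on DIV 13 or 15 with compound at 0.03-40 uM. Single-electrode burst count from 40-min recordings at 37 C before and after exposure; percent change from baseline per well, DMSO negative control.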
With `O=c1c(-c2ccc(O)cc2)coc2cc(O)ccc12` the outcome was “inactive”.
With `O=C(O)c1ccccc1C(c1ccc(O)cc1)c1ccc(O)cc1` the outcome was “inactive”.
In the case of `CCc1ccc(CCOc2ccc(CC3SC(=O)NC3=O)cc2)nc1` (stereo unspecified), the outcome is reported as “inactive”.
With `OC1CCC(C2CCCCC2)CC1` (stereo unspecified) the outcome was “inactive”.
For `CC(C)CCCCCCOC(=O)CCCCC(=O)OCCCCCCC(C)C`, the outcome was “inactive”.
For `CCC(=C(c1ccc(O)cc1)c1ccc(OCCN(C)C)cc1)c1ccccc1`, the outcome was “inactive”.
With `Cc1cc(CCN2CCN(c3nsc4ccccc34)CC2)cc2c1NC(=O)CC2(C)C` the outcome was “inactive”.
With `CN(C)C=O` the outcome was “inactive”.
In the case of `OCCC(F)(F)C(F)(F)C(F)(F)C(F)(F)C(F)(F)C(F)(F)C(F)(F)C(F)(F)F`, the outcome is reported as “inactive”.
With `CN1CCC[C@H]1c1cccnc1` the AC50 was 0.0479 µM (active).
In the case of `CCCOc1sc(C(=O)N2CCC(c3cc(CN)ccc3F)CC2)c(C)c1Br`, the outcome is reported as “inactive”.
With `NC(=O)N(O)[C@@H]1C=C[C@H](Oc2cccc(Oc3ccc(F)cc3)c2)C1` the outcome was “inactive”.
With `CC(C)(C)c1cc(C(C)(C)C)c(O)c(C(C)(C)C)c1` the outcome was “inactive”.
With `CC#C[C@]1(O)CC[C@H]2[C@@H]3CCC4=CC(=O)CCC4=C3[C@@H](c3ccc(N(C)C)cc3)C[C@@]21C` the AC50 was 1.66 µM (active) and the outcome was “inactive”.
With `CC(=O)NC1(c2cccc(F)c2)CCN(CC[C@@]2(c3ccc(Cl)c(Cl)c3)CN(c3ccccc3)C(=O)CO2)CC1` the AC50 was 1.24 µM (active).
For `Oc1cc2ccccc2c2ccccc12`, the outcome was “inactive”.
In the case of `CCCCCCCCCCCCN1CCCC1=O`, the outcome is reported as “inactive”.
With `CN1CCN(c2ccccc2/C=C2\SCCN(c3ccc(Cl)c(Cl)c3)C2=O)CC1` the outcome was “inactive”.
In the case of `CC[C@H](c1ccc(O)cc1)[C@@H](CC)c1ccc(O)cc1`, the outcome is reported as “inactive”.
For `CCCCCCCCCCCCc1ccccc1S(=O)(=O)O`, the outcome was “inactive”.
In the case of `CCCCCCCCCCCCCCCS(=O)(=O)Oc1ccccc1`, the outcome is reported as “inactive”.

Experiment: CCTE_Shafer_MEA_acute_burst_duration_mean: CCTE's Neural Acute Assay for Mean Burst Duration, Shafer Lab (AID 2284014);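 also: hits are decreases in mean burst duration relative to DMSO controls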
Summary of the method: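 Rat primary cortical neurons on 48-well MEA, treated at DIV 13 or 15 with 0.03-40 uM in at least 3 wells. Value is percent change in mean burst duration, comparing 40 min recordings at 37 C before and during exposure.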
For `O=c1c(-c2ccc(O)cc2)coc2cc(O)ccc12`, the outcome was “inactive”.
For `O=C(O)c1ccccc1C(c1ccc(O)cc1)c1ccc(O)cc1`, the outcome was “inactive”.
For `CCc1ccc(CCOc2ccc(CC3SC(=O)NC3=O)cc2)nc1` (stereo unspecified), the outcome was “inactive”.
With `OC1CCC(C2CCCCC2)CC1` (stereo unspecified) the outcome was “inactive”.
For `CC(C)CCCCCCOC(=O)CCCCC(=O)OCCCCCCC(C)C`, the outcome was “inactive”.
For `CCC(=C(c1ccc(O)cc1)c1ccc(OCCN(C)C)cc1)c1ccccc1`, the AC50 was 23 µM (active).
With `Cc1cc(CCN2CCN(c3nsc4ccccc34)CC2)cc2c1NC(=O)CC2(C)C` the AC50 was 8.81 µM (active).
With `CN(C)C=O` the outcome was “inactive”.
With `OCCC(F)(F)C(F)(F)C(F)(F)C(F)(F)C(F)(F)C(F)(F)C(F)(F)C(F)(F)F` the outcome was “inactive”.
In the case of `CN1CCC[C@H]1c1cccnc1`, the outcome is reported as “inactive”.
With `CCCOc1sc(C(=O)N2CCC(c3cc(CN)ccc3F)CC2)c(C)c1Br` the outcome was “inactive”.
For `NC(=O)N(O)[C@@H]1C=C[C@H](Oc2cccc(Oc3ccc(F)cc3)c2)C1`, the AC50 was 18.5 µM (active).
For `CC(C)(C)c1cc(C(C)(C)C)c(O)c(C(C)(C)C)c1`, the outcome was “inactive”.
For `CC#C[C@]1(O)CC[C@H]2[C@@H]3CCC4=CC(=O)CCC4=C3[C@@H](c3ccc(N(C)C)cc3)C[C@@]21C`, the outcome was “inactive”.
With `CC(=O)NC1(c2cccc(F)c2)CCN(CC[C@@]2(c3ccc(Cl)c(Cl)c3)CN(c3ccccc3)C(=O)CO2)CC1` the AC50 was 1.04 µM (active).
For `Oc1cc2ccccc2c2ccccc12`, the outcome was “inactive”.
For `CCCCCCCCCCCCN1CCCC1=O`, the outcome was “inactive”.
With `CN1CCN(c2ccccc2/C=C2\SCCN(c3ccc(Cl)c(Cl)c3)C2=O)CC1` the AC50 was 32 µM (active).
With `CC[C@H](c1ccc(O)cc1)[C@@H](CC)c1ccc(O)cc1` the outcome was “inactive”.
In the case of `CCCCCCCCCCCCc1ccccc1S(=O)(=O)O`, the outcome is reported as “inactive”.
In the case of `CCCCCCCCCCCCCCCS(=O)(=O)Oc1ccccc1`, the outcome is reported as “inactive”.
